Compound activity as filed in PubChem.
An excerpt weighted towards active compounds, which were near 1.8% of everything screened.
KAT2A inh – inhibitors of human GCN5L2 histone acetyltransferase; Potency, µM (series often up to 58.9 µM), for the others: at the highest dose activity change, negative = inhibition, actives largely listed as inhibitors; GCN5L2 HAT assay, ThioGlo1 CoA-SH fluorescence; 390,000 compounds, 0.21% hits; Q92830; note: % is set by controls: 0 for no effect and ±100 for the full control effect
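Titration-based screen in which CoA formation is detected via maleimide probe ThioGlo1 (50uM) turning fluorescent on thiol reaction; substrates H3(1-25) 75uM and acetyl-CoA 70uM, GCN5L2 20nM, 20 min incubation at room temperature.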
VDR inh – vitamin D3 receptor (human) inhibition | 400,000 compounds, 0.93% hits | Potency, µM, inactives show max response, negative = inhibition, hits mostly inhibitors | VDR-SRC2-3 peptide fluorescence polarization, 2 h; note: % is set by controls: 0 for no effect and ±100 for the full control effect
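The screen uses fluorescence polarization to detect compounds that interfere with recruitment of the SRC2-3 coactivator peptide to VDR; plates are read after 2 h at room temperature.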
TrxR1 substrate – is turned over as a substrate by rat TrxR1 | 390,000 compounds, 0.01% hits | O89049 | Potency, µM (titrated, usually from 114 µM), without a hit: at the highest dose activity change, negative = substrate turnover | purified TrxR1 substrate turnover, NADPH consumption readout; note: % is set by controls: 0 for no effect and ±100 for the full control effect; nearly all actives have a fitted effect of over 50% in size
Target sequence (O89049 whole entry, looked up): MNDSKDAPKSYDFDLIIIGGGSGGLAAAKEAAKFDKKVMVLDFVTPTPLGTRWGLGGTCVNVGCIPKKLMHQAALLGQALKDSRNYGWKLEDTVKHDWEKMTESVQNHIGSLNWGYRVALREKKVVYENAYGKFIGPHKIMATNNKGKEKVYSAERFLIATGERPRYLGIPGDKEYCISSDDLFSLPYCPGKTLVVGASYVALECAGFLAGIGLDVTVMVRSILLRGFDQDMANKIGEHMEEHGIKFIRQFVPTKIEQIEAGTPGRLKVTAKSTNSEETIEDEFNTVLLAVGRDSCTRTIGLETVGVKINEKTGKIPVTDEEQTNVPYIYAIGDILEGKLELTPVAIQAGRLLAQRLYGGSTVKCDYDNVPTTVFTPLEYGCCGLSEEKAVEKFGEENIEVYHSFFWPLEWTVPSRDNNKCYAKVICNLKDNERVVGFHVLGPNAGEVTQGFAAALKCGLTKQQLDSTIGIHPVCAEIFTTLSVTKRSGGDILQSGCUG
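Rat TrxR1, dispensed at 90 nM, was prereduced with 400 uM NADPH (final) for 5 min at ~22 deg C, then incubated with compound 15 min before 400 uM selenite. A first-read NADPH fluorescence drop versus no-compound background flagged substrates.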
TrxR1 inh – rat TrxR1 inhibition; O89049; recombinant rTrxR1, NADPH fluorescence consumption, selenite substrate; Potency, µM (titrated, usually from 114 µM), without a hit: top-dose activity change, negative = inhibition, usual class: inhibitors; 390,000 compounds, 1% hits; AID 588453; note: % is set by controls: 0 for no effect and ±100 for the full control effect; nearly all actives have a fitted effect of over 65% in size
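Rat TrxR1 (90 nM in the dispensed reagent) was pre-reduced with 400 uM NADPH for 5 min at room temperature, then incubated with compound for 15 min. After 400 uM selenite was added, NADPH fluorescence (Ex 340/Em 450 nm) was followed for 8 min.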
VDR inh confirm – confirmation of human vitamin D receptor inhibitors. VDR-coactivator inhibition assay, qHTS confirmation. AID 602199. shares compounds with VDR inh. Potency, µM, actives largely listed as inhibitors. 840 compounds, 89% hits
VDR FP – confirmation of human VDR-coactivator binding inhibitors, fluorescein label; shares compounds with VDR inh; VDR-coactivator binding, fluorescein fluorescence polarization; Potency, µM (highest dose often 57.1 µM), inactives show at the highest dose activity change, negative = inhibition, hits mostly inhibitors; 840 compounds, 48% hits
VDR bla reporter – inhibits human VDR in beta-lactamase reporter cells; Potency, µM (doses to about 46.1 µM), inactives show top-dose activity change, negative = inhibition, actives largely listed as inhibitors; AID 602202; shares compounds with VDR inh; 840 compounds, 23% hits; VDR beta-lactamase reporter cells, FRET ratio; cells co-treated with VDR agonist LG190178; note: % is set by controls: 0 for no effect and ±100 for the full control effect
VDR viability – cytotoxic in counter-screen for VDR inhibitors; shares compounds with VDR inh; 840 compounds, 18% hits; cytotoxicity counter-screen, cell viability, qHTS; Potency, µM (titrated, usually from 48.3 µM), without a hit: at the top dose activity change, negative = cytotoxicity, actives largely listed as cytotoxic; AID 602204;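 note: plate controls were DMSO for no effect and high-concentration cycloheximide for full effect; nearly all actives have a fitted effect of over 75% in size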
* marks the source's active call; other numbers are inactive results; [ ] = another dose, or the depositor's remark. Calls come from the whole dose curve; as a rule, active = well fitted curve in the direction sought with a large enough effect; inconclusive = small, poorly fitted or top-dose-only effect, or another doubt; inactive = no such curve, though single readings can be large; an effect the other way counts as inactive or inconclusive. Potency is the fitted concentration of half-maximal effect.

What do the screens show for `COc1ccc2[nH]c(S(=O)Cc3ncc(C)c(OC)c3C)nc2c1` (configuration not stated)?
KAT2A inh: -6%; TrxR1 substrate: -4%; TrxR1 inh: -2%

What do the screens show for `CC(=O)NC(Cc1ccc(I)cc1)C(=O)NCC(N)C(=O)c1ccccc1` (configuration not stated)?
TrxR1 substrate: 3%; TrxR1 inh: 11%

Results for COC(=O)c1ccccc1NC(=O)CSc1nc2sc3c(c2c(=O)[nH]1)CCCC3 ?
KAT2A inh: inconclusive; VDR inh: 14µM*; TrxR1 substrate: -7%; TrxR1 inh: -8%; VDR inh confirm: inconclusive; VDR FP: 4µM*; VDR bla reporter: 3%; VDR viability: 4%

How did O=C(/C=C/c1ccc(Br)cc1)c1ccc(NC2=NCCCS2)cc1 do in these assays?
KAT2A inh: -1%; VDR inh: 22µM*; TrxR1 substrate: 3%; TrxR1 inh: -6%; VDR inh confirm: 15*; VDR FP: 10µM*; VDR bla reporter: inconclusive; VDR viability: 18µM*

Results for CCc1nnc(NC(=O)c2nc(S(=O)(=O)Cc3cccc(C)c3)ncc2Cl)s1 ?
KAT2A inh: -5%; VDR inh: 13µM*; TrxR1 substrate: -3%; TrxR1 inh: 40µM*; VDR inh confirm: 3*; VDR FP: inconclusive; VDR bla reporter: 5.8µM*; VDR viability: inconclusive

How did CCOC(=O)/C(=C\c1ccc(Cl)cc1)c1nc2sc(C)c(C)c2c(=O)[nH]1 do in these assays?
KAT2A inh: -7%; VDR inh: 25µM*; TrxR1 substrate: -3%; TrxR1 inh: inconclusive; VDR inh confirm: 5.3*; VDR FP: inconclusive; VDR bla reporter: inconclusive; VDR viability: 15µM*

Results for N#Cc1ccccc1Sc1ccccc1N ?
KAT2A inh: 0%; VDR inh: 2%; TrxR1 substrate: 9%; TrxR1 inh: 27%[57.1 µM]

Results for CCc1nnc(NC(=O)c2nc(S(=O)(=O)Cc3ccccc3)ncc2Cl)s1 ?
KAT2A inh: 3%; VDR inh: 22µM*; TrxR1 substrate: 1%; TrxR1 inh: 45µM*; VDR inh confirm: 7.5*; VDR FP: 8.9µM*; VDR bla reporter: 13µM*; VDR viability: 18µM*

Results for Nc1ccc[n+](CC(=O)c2ccc(F)cc2)c1 ?
TrxR1 substrate: -10%; TrxR1 inh: -10%

What do the screens show for `CS(=O)(=O)c1ccc(S(=O)CC(=O)Oc2ccc(Cl)cc2)c([N+](=O)[O-])c1` (configuration not stated)?
KAT2A inh: -6%; VDR inh: 3.5µM*; TrxR1 substrate: 4%[57.1 µM]; TrxR1 inh: 1.8µM*; VDR inh confirm: 2.5*; VDR FP: 1.6µM*; VDR bla reporter: 18µM*; VDR viability: inconclusive

How did CNc1ccc(Br)cc(C(=O)/C=C/c2ccc(OC)cc2)c1=O do in these assays?
KAT2A inh: -9%; VDR inh: inconclusive; TrxR1 substrate: 0%[57.1 µM]; TrxR1 inh: -66%

What do the screens show for `O=C(NC(=S)Nc1ccc(N2CCCCC2)cc1)c1ccco1`?
KAT2A inh: -7%; VDR inh: -3%; TrxR1 substrate: -3%; TrxR1 inh: inconclusive

What do the screens show for `CC(=O)N1CCC2(CC1)CN(Cc1ccccc1)C2`?
KAT2A inh: -10%; VDR inh: -10%

Results for CCOC(=O)c1c(-c2ccc(C)s2)csc1N ?
KAT2A inh: -14%; VDR inh: 79µM*; TrxR1 substrate: -3%; TrxR1 inh: -17%; VDR inh confirm: 19*; VDR FP: 11µM*; VDR bla reporter: 11%; VDR viability: 23%

How did COc1cc2ncnc(N3CCN(C(=O)Nc4ccc(Oc5ccccc5)cc4)CC3)c2cc1OC do in these assays?
TrxR1 substrate: -3%; TrxR1 inh: 3%

Results for COc1ccc(-c2cc(C(=O)NCCN3CCOCC3)c3ccccc3n2)cc1 ?
KAT2A inh: -22%; VDR inh: 15%; TrxR1 substrate: 86%; TrxR1 inh: -21%

How did CC(C)(C)n1ncc2c(=O)n(Cc3cccc(OC(F)(F)F)c3)cnc21 do in these assays?
TrxR1 substrate: -7%; TrxR1 inh: 13%

What do the screens show for `CCCCCC1C(=O)N2C=C(c3ccccc3)c3ccccc3N2C1=O` (configuration not stated)?
VDR inh: 22µM*; TrxR1 substrate: 9%[11.4 µM]; TrxR1 inh: 16%[11.4 µM]; VDR inh confirm: 4.7*; VDR FP: 4µM*; VDR bla reporter: 26%; VDR viability: 3%

How did COC(=O)/C=C/c1cc(F)ccc1S(=O)(=O)Nc1ccccc1 do in these assays?
TrxR1 substrate: -4%; TrxR1 inh: -9%

What do the screens show for `Cc1cnc2ccc3ccccc3c2c1C`?
TrxR1 substrate: 466%; TrxR1 inh: inconclusive

How did CC(C)CSc1oc(-c2ccco2)nc1S(=O)(=O)c1ccccc1 do in these assays?
KAT2A inh: -13%; VDR inh: -24%; TrxR1 substrate: -4%; TrxR1 inh: -11%

How did COCCNC(=O)C1Nc2ccc(OC(F)(F)F)cc2C2C=CCC12 (configuration not stated) do in these assays?
VDR inh: -7%; TrxR1 substrate: -1%; TrxR1 inh: -9%

What do the screens show for `CCCOc1ccc(C(=O)CCNC(Cc2c[nH]c3ccccc23)C(=O)O)cc1` (configuration not stated)?
KAT2A inh: -7%; VDR inh: 45µM*; TrxR1 substrate: 3%; TrxR1 inh: 1.8µM*; VDR inh confirm: 19*; VDR FP: inconclusive; VDR bla reporter: 12%; VDR viability: inconclusive

Results for O=c1cc(-c2ccccc2)oc2c(O)c(O)ccc12 ?
KAT2A inh: inconclusive; VDR inh: 13µM*; VDR inh confirm: 20*; VDR FP: 25µM*; VDR bla reporter: 23µM*; VDR viability: inconclusive
